We go through 25 molecules from PubChem BioAssay (NCATS).

Some of the results follow. Entries that show only a call come without a potency. Records with an inconclusive call do not appear. Active and inactive are the calls of the source. Calls come from the whole dose curve; as a rule, active = well fitted inhibition curve with a large enough effect; inconclusive = small, poorly fitted or top-dose-only effect; inactive = flat fitted curve, though single readings scatter.
Potency is the fitted concentration of half-maximal effect.

In this assay the test system is NanoLuc luciferase (engineered Oplophorus gracilirostris luciferase). The assay is described as follows: Biochemical NLuc saturation counterscreen for small molecule modulators of PMP22 gene expression - Nano-Glo assay (AID 1508638). The note with it: Secreted NLuc enzyme (filtered S16 cell medium), Nano-Glo luminescence; series mostly up to 57.5 µM. The source says:
Assay Provider: Jim Inglese Ph.D. National Center for Advancing Translational Science, National Institutes of Health, Rockville, MD CMT is a heterogeneous group of neurological disorders that affect approximately 1 in 2,500 people. In particular, the most common form of CMT, CMT1A is genetically linked to the duplication of the PMP22 gene which leads to Schwann cell overexpression, thus manifesting itself as a typical case of dose-sensitive diseases. To identify small molecule compounds that can mediate the expression of PMP22 we developed a phenotypic assay screening strategy by utilizing genome editing techniques to construct Schwann cell lines containing novel reporter technology to monitor the transcriptional or translational regulation of PMP22. For high sensitivity we use a bioluminescent reporter system embedded in the 3' UTR of the PMP22 gene (S16(c9) Pmp22-F2sN) to identify compounds that inhibit gene expression. […] We can further discriminate the effect of all transcriptionally active molecules on PMP22 translation or stability with an assay that incorporates a short NLuc peptide (HiBiT) at the C-terminus of expressed PMP22 (S16(f8) PMP22-HiBiT) allowing alpha complementation and luminescence detection of membrane-associated PMP22 protein. These assays were screened against the NCATS Sytravon Library Collection. Miniaturization of these assays to 1536-well plate format for quantitative high throughput screening (qHTS) yielded rich data sets immediately from the qHTS assay (S16(c9) Pmp22-F2sN), when compared with data from a cell viability assay (Cell TiterGlo) to identify compounds that decreased the output signals through cellular toxicity to streamline the selection process of actives for subsequent characterization using the HiBiT assay (S16(f8) PMP22-HiBiT).
Biochemical Promega Nano-Glo solution NLuc assay PROTOCOL TABLE (format as described by Inglese J, Shamu CE and Guy RK. 2007) SEQUENCE No. (e.g., 1, 2, 3, etc.); PARAMETER (e.g., Cells, Incubation, Reagent, etc.); VALUE and DESCRIPTION. 1. Reagent. Add 2 uL substrate per well into Greiner 1536-well white/solid bottom high base, medium binding plates. 2. Compounds. Library compounds and controls added at 23nL per well, transferred by Pin Tool. 3. Incubation. Incubate plates 5 min at ambient temperature. 4. Reagent. Add 2uL NLuc enzyme solution per well of Greiner 1536-well plates. 5. Incubation. Incubate plates at room temperature for 10 min., protect from light. 6. Detector. FLuc luminescence measured using CCD-based camera (Viewlux). NOTES (numbers refer to Sequence numbers above; values are from representative experiments) 1. Freshly prepared Nano-Glo Luciferase Assay System reagent per Promega instructions, product N1120, and filtered through […]. 4. Enzyme was obtained by filtering media of S16 cells expressing secreted NLuc (Inglese et al. 2014) grown to 80-90% confluency in DMEM High Glucose, No Phenol Red media + 10% heat inactivated FBS + 1% Pen/Strep supplemented media6. Luminescence Read (Fluc): Clear filter; Exposure = 10 sec, Gain = High, Speed = Slow, Binning = 2X 6. Luminescence Read (Nluc): Clear filter; Exposure = 1 sec, Gain = High, Speed = Slow, Binning = 2X REFERENCES: 1. Inglese J, Shamu CE and Guy RK, Reporting data from high throughput screening of small molecule libraries, Nature Chemical Biology, 2007, 3(8): 438-441. doi.org/10.1038/nchembio0807-438 2. Yasgar A, Shinn P, Jadhav A, Auld DS, Michael S, Zheng W, Austin CP, Inglese J and Simeonov A, Compound Management for Quantitative High-Throughput Screening. J. Assoc. Lab. Auto., 2008, 13: 79-89. doi: 10.1016/j.jala.2007.12.004 3. Inglese, J., Dranchak, P., Moran, J. J., Jang, S. W., Srinivasan, R., Santiago, Y., Zhang, L., Guha, R., Martinez, N., MacArthur, R., Cost, G. J., and Svaren, J. (2014) Genome editing-enabled HTS assays expand drug target pathways for Charcot-Marie-tooth disease, ACS Chem Biol 9, 2594-2602.
A general note: A counterscreen serves to expose hits that act by an unwanted route or on another target.
As for `Cc1ccc(OCCSc2nc3ccc(NC(=O)COc4ccc(C)cc4)cc3s2)cc1`, the Potency entry was “inactive”.

As to `CCCCOc1ccc(CN2C(=O)C(=O)c3cc(Br)cc(C)c32)cc1OC`, the Potency entry is “inactive”.

`CCC1CCCCN1CCCNC(=O)c1cc2c(Cl)nc3ccccc3c2s1` (stereo not given): the Potency result is “inactive”.

Turning to `CCOc1ccc(NC(=O)c2c(NC(=O)Cc3ccccc3)sc3c2CCC(C)C3)cc1` (stereo not given), the Potency entry is “inactive”.

As for `O=C(c1ccc2c(c1)N(Cc1ccc(F)cc1)C(=O)c1ccccc1S2(=O)=O)N1CCN(c2ccccn2)CC1`, the Potency is 3.43 µM (active).

In the case of `CCc1ccc(C2CC(=O)c3c([nH]c(C(=O)OCc4ccc(C)cc4)c3C)C2)cc1` (stereo not given), the Potency entry is “inactive”.

With `COc1ccc(CCNC(=O)c2cc(=O)c3c(C)cc(C)cc3o2)cc1OC`, the Potency is 0.343 µM (active).

Take `Cc1cc(OCC(=O)NCC2(N(C)C)CCCCC2)cc(C)c1Cl`: the Potency result was “inactive”.

As to `Cc1ccc(C)n1-c1nnc(N2CCC(C(=O)NCc3ccccc3Cl)CC2)s1`, the Potency result is “inactive”.

Consider `Cc1cccc(Nc2cc(C)nc(-n3nc(C)cc3C)n2)c1`, for which the Potency is 6.11 µM (active).

Consider `COc1ccccc1Nc1c2c(nc3ccc(NC(=O)/C=C/c4cc(OC)c(OC)c(OC)c4)cc13)CCCC2`, for which the Potency is 4.32 µM (active).

Regarding `CCOC(=O)c1c(C)[nH]c(CCC(=O)NCCCN2CCN(c3cc(C)ccc3C)CC2)c1C`, the Potency result was “inactive”.

On to `CCOCCCNC(=O)c1c(NC(=O)c2nc(SC)ncc2Cl)sc2c1CCCC2`, for which the Potency result was “inactive”.

For `Cc1ccc(CCNC(=O)C2CCN(c3nnc(-n4cccc4CNc4ccc(C)cc4)s3)CC2)cc1`, the Potency entry is “inactive”.

As to `CCCS(=O)(=O)c1ncc(Cl)c(C(=O)Nc2scc(-c3ccccc3)c2C(=O)OCC)n1`, the Potency entry was “inactive”.

For the molecule `O=C(c1ccc(C(F)(F)F)cc1)N1CCC(c2nc(-c3ccc(S(=O)(=O)N4CCCC4)cc3)no2)CC1`, the Potency entry was “inactive”.

`CC(C)(C)c1ccc(C(=O)NCC(c2ccco2)S(=O)(=O)c2ccc(F)cc2)cc1` (stereo not given): the Potency entry is “inactive”.

In the case of `Cc1nnc(SCC(=O)NCc2ccccc2Cl)c2nn(-c3ccccc3)c(C)c12`, the Potency entry is “inactive”.

On to `CC(=O)N1CCCc2cc(S(=O)(=O)N3CCCC(C(=O)N4CCN(c5cccc(Cl)c5)CC4)C3)ccc21` (stereo not given), for which the Potency result was “inactive”.

On to `CCOC(=O)c1c(C)[nH]c(CCC(=O)NCCCN2CCN(c3cccc(Cl)c3)CC2)c1C`, for which the Potency result was “inactive”.

As for `CCC1=Nc2cc(C(=O)NCCCOC(C)C)ccc2Sc2ccc(C)cc21`, the Potency result was “inactive”.

For the molecule `CCOC(=O)c1ccc(NC(=O)CSc2nc3c([nH]c4ccccc43)c(=O)n2C)cc1`, the Potency result was “inactive”.

As for `Cc1ccc(NC(=O)c2nc(S(=O)(=O)Cc3cccc(C)c3)ncc2Cl)cc1`, the Potency entry is “inactive”.

Take `COc1ccc(-c2onc(C)c2C)cc1S(=O)(=O)NCC1CCN(Cc2cccc(F)c2)CC1`: the Potency entry is “inactive”.

As for `CCCn1c2ccccc2c2cnn(CC(=O)NCC3CCN(Cc4ccc(C)cc4)CC3)c(=O)c21`, the Potency result was “inactive”.
